From PubChem BioAssay (NCATS)
Results filed as inconclusive are left out. Where a call stands in place of a potency, no number is given. The source made the active and inactive calls. Calls come from the whole dose curve; as a rule, active = well fitted curve in the direction sought with a large enough effect; inconclusive = small, poorly fitted or top-dose-only effect, or another doubt; inactive = no such curve, though single readings can be large; an effect the other way counts as inactive or inconclusive.

Test: qHTS for Inhibitors of Plasmodium falciparum (DD2) proliferation (AID 504314);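 note: parasite DNA measured by SYBR Green fluorescence after red cell lysis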
Conditions: P. falciparum Dd2 in erythrocytes, SYBR Green growth, 72 h; series mostly up to 1.12 µM
Summary of the method: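 Parasite proliferation measured as SYBR Green signal from Plasmodium DNA, mature erythrocytes lacking DNA. 72 h incubation, 37C; activity scaled between vehicle and 0.29 uM artemisinin, with correction from vehicle-only plates.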
In the case of `CC1(OC(=O)c2ccc(Cl)nc2)C(=O)C=C2C=C(C3CC3)OC=C2C1=O` (configuration not stated), the Potency is reported as “inactive”.
For `COC(=O)CCCC1=CC2=CC(=O)C(C)(OC(=O)c3cccs3)C(=O)C2=CN1CCCCO` (configuration not stated), the Potency was “inactive”.
With `COCCN1C(=O)N[C@@H](c2ccccc2)[C@@H](C(=O)OC)[C@H]1C` the Potency was “inactive”.
For `COCCN1C=C2C(=O)C(C)(OC(=O)CCC(=O)OC)C(=O)C(Br)=C2C=C1c1ccc(OC)cc1` (configuration not stated), the Potency was “inactive”.

Test: qHTS for Inhibitors of Plasmodium falciparum (GB4) proliferation (AID 504315); note: nearly all actives have a fitted effect of over 50% in size
Conditions: P. falciparum GB4 in erythrocytes, SYBR Green DNA, 72 h; series mostly up to 6.7 µM
Summary of the method: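 Parasite growth measured as SYBR Green DNA fluorescence (ex 485, em 535 nm) after overnight lysis following 72 h culture at 37 °C, 0.3% parasitemia, 2.5% hematocrit. Values normalized against DMSO and 0.29 uM artemisinin controls, with plate-stack correction.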
For `COC(=O)C1=C(C(=O)OC)[C@@H]2N(C)c3ccc(OC)cc3[C@@]23C[C@@H](C(=O)OC)N(C(=O)C2CCC2)C3=N1`, the Potency was “inactive”.
For `CC#CCN1C(=O)N[C@@H](c2ccccc2)C(C(=O)OC)=C1C`, the Potency was “inactive”.
For `COCCN1C(=O)N(C)[C@@H](c2ccccc2)C(C(C)=O)=C1C`, the Potency was “inactive”.
With `COC(=O)C1=C(C(=O)OC)[C@@H]2N(C)c3ccccc3[C@@]23C[C@@H](CO)N=C3N1` the Potency was “inactive”.
For `COc1ccc(C2=CC3=C(Br)C(=O)C(C)(OC(=O)c4cnc5ccccc5n4)C(=O)C3=CO2)cc1` (configuration not stated), the Potency was “inactive”.
With `COC(=O)N[C@H](CC(C)=O)c1ccc(Cl)cc1` the Potency was “inactive”.
With `CC(C)OCCCN1C=C2C(=O)C(C)(OC(=O)CCc3ccccc3)C(=O)C=C2C=C1c1ccc(C#N)cc1` (configuration not stated) the Potency was “inactive”.
With `CCOC(=O)CNC(=O)O[C@@H]1C(=O)c2cc(OC)ccc2O[C@H]1c1ccc(OC)c(Br)c1` the Potency was “inactive”.
For `COC/C=C/C1=CC2=CC(=O)C(C)(OC(=O)c3cnc4ccccc4n3)C(=O)C2=CN1CC(C)C` (configuration not stated), the Potency was “inactive”.
With `CC1(OC(=O)CCc2ccccc2)C(=O)C=C2C=C(c3ccc(C#N)cc3)N(C3CC3)C=C2C1=O` (configuration not stated) the Potency was “inactive”.
With `COC/C=C/C1=CC2=CC(=O)C(C)(OC(=O)c3cnc4ccccc4n3)C(=O)C2=CN1c1ccccc1` (configuration not stated) the Potency was “inactive”.
With `CC[C@H](C)[C@@H](NC(=O)O[C@@H]1C(=O)c2cc(Br)ccc2O[C@H]1c1cccc(OC)c1)C(=O)OC` the Potency was “inactive”.
With `COC(=O)CCC(=O)OC1(C)C(=O)C2=CN(CC(C)C)C(c3ccc(OC)cc3)=CC2=C(Br)C1=O` (configuration not stated) the Potency was “inactive”.
For `CCOC(=O)CN1C(=O)NC(c2cccc(C(F)(F)F)c2)C(C(C)=O)=C1C` (configuration not stated), the Potency was “inactive”.
In the case of `CCOC(=O)CN1C(=O)N[C@@H](c2cccs2)C(C(=O)OC)=C1C`, the Potency is reported as “inactive”.
In the case of `CCN1C(=O)NC(c2ccc(Br)cc2)C(C(=O)OC)=C1C` (configuration not stated), the Potency is reported as “inactive”.
With `COC(=O)C1=C(C)N(Cc2ccccc2)C(=O)N[C@H]1c1ccc(Br)cc1` the Potency was “inactive”.
In the case of `CC1(OC(=O)CCc2ccccc2)C(=O)C=C2C=C3CCCN3C=C2C1=O` (configuration not stated), the Potency is reported as “inactive”.
In the case of `COC(=O)CCCC1=CC2=CC(=O)C(C)(OC(=O)c3cccs3)C(=O)C2=CN1c1ccc(CO)cc1` (configuration not stated), the Potency is reported as “inactive”.
For `COC(=O)C1=C(C(=O)OC)[C@@H]2N(Cc3ccccc3)c3ccccc3[C@@]23C[C@@H](C(=O)OC)N(C(=O)NCCBr)C3=N1`, the Potency was “inactive”.
With `COC(=O)C1=C(C(=O)OC)[C@@H]2N(C)c3ccccc3[C@@]23C[C@@H](CO)N(C(=O)c2ccco2)C3=N1` the Potency was “inactive”.
In the case of `COC(=O)C1=C(C)N(Cc2ccccc2)C(=O)N[C@H]1c1cccs1`, the Potency is reported as “inactive”.
For `COC/C=C/C1=CC2=CC(=O)C(C)(OC(=O)c3cnc4ccccc4n3)C(=O)C2=CN1C1CCCCC1` (configuration not stated), the Potency was “inactive”.
With `CC(C)C(=O)N[C@@H]1CCCN1C(=O)C=Cc1ccccc1` the Potency was “inactive”.
With `CCCCC1=CC2=C(c3ccco3)C(=O)C(C)(OC(=O)c3ccc(OC)cc3)C(=O)C2=CN1CC(C)C` (configuration not stated) the Potency was “inactive”.
With `COC(=O)CCCC1=CC2=CC(=O)C(C)(OC(=O)c3cccs3)C(=O)C2=CN1Cc1ccc2c(c1)OCO2` (configuration not stated) the Potency was “inactive”.
In the case of `COC(=O)C1=C(C(=O)OC)[C@@H]2N(C)c3ccccc3[C@@]23C[C@@H](C(=O)OC)N(S(=O)(=O)c2ccc(C#N)cc2)C3=N1`, the Potency is reported as “inactive”.
In the case of `CC1(OC(=O)CCc2ccccc2)C(=O)C=C2C=C(c3ccc(C#N)cc3)N(CCc3ccccn3)C=C2C1=O` (configuration not stated), the Potency is reported as “inactive”.
With `COC/C=C/C1=CC2=CC(=O)C(C)(OC(=O)c3cnc4ccccc4n3)C(=O)C2=CN1C(CO)CO` (configuration not stated) the Potency was “inactive”.
With `O=C1c2cc(Br)ccc2O[C@@H](c2ccc3c(c2)OCO3)[C@@H]1O` the Potency was “inactive”.
In the case of `COC(=O)CCC(=O)OC1(C)C(=O)C2=CN(CC3CC3)C(c3ccc(OC)cc3)=CC2=C(Br)C1=O` (configuration not stated), the Potency is reported as “inactive”.
With `CCCCC1=CC2=CC(=O)C(C)(OC(=O)CC)C(=O)C2=CN1CCN1CCOCC1` (configuration not stated) the Potency was “inactive”.
With `C=CC[C@]1(C(=O)OC)C=C[C@H](C)[C@@H](c2ccccc2)N1C(=O)C(F)(F)F` the Potency was “inactive”.
